Screening data from PubChem.
PLK1 PBD block: blocks phosphopeptide binding to human PLK1 polo-box domain | 360,000 compounds, 2.8% hits | AID 720504 | P53350 | Potency, µM, for the others: max response, negative = inhibition, actives largely listed as inhibitors | Plk1 PBD binding of FITC phosphopeptide, fluorescence polarization; also: series mostly up to about 57 µM; % is scaled to controls: 0 for no effect and ±100 for the full control effect; nearly all actives have a fitted effect of over 65% in size
BAZ2B inh: blocks human BAZ2B; AlphaScreen BAZ2B-H3K14Ac peptide displacement; Potency, µM (top dose mostly 114 µM), inactives show top-dose activity change, negative = inhibition, usual class: inhibitors; 360,000 compounds, 4.4% hits; also: % is scaled to controls: 0 for no effect and ±100 for the full control effect; nearly all actives have a fitted effect of over 60% in size
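Compounds, titrated to a top concentration of 110 uM, were incubated 30 min at room temperature with preformed BAZ2B/acetyl-K14 H3 peptide complex (50 nM each). Proximity signal was measured by AlphaScreen after 20 min with beads.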
G9a block: blocks human histone lysine methyltransferase G9a. Potency, µM (series often up to 102 µM), without a hit: top-dose activity, negative = inhibition, hits mostly inhibitors. AID 504332. G9a H3K9 monomethylation, AlphaScreen, 2 h. 350,000 compounds, 8.8% hits. Q96KQ7; also: % is scaled to controls: 0 for no effect and ±100 for the full control effect; nearly all actives have a fitted effect of over 75% in size
Target sequence (Q96KQ7 913-1193 limits assumed): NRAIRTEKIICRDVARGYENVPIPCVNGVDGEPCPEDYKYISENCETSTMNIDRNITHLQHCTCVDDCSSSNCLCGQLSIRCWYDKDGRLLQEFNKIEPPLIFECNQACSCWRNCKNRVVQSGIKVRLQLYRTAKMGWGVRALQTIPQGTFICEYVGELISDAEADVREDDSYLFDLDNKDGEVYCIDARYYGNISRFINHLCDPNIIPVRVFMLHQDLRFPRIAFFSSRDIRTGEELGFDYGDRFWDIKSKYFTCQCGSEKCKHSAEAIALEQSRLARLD
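AlphaScreen read-out: biotin-H3K9 peptide (500 nM) methylation by 20 nM enzyme with 20 uM SAM, 2 h at room temperature after 15 min compound preincubation; anti-monomethyl H3K9 antibody plus donor/acceptor beads, 10 min dark.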
HP1b binding inh: inhibitors of HP1-beta chromodomain binding to methylated histone tails | AlphaScreen HP1-beta / biotin-H3K9me3 peptide binding | Potency, µM (titrated, usually from 114 µM), inactives show top-dose activity change, negative = inhibition, actives largely listed as inhibitors | 390,000 compounds, 0.56% hits | AID 540317; also: nearly all actives have a fitted effect of over 70% in size
Target sequence (P83916 whole entry, looked up): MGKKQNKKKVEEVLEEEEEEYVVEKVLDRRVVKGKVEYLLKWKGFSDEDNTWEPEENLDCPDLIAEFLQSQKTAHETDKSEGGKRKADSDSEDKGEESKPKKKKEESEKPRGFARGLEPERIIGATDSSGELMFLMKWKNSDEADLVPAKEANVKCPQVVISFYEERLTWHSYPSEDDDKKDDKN
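Compound inhibition of the preformed complex between 50 nM HP1-beta and 50 nM biotinylated H3K9me3 peptide was read by AlphaScreen. Buffer was PBS pH 7.4 with 0.01% Tween-20. Incubations ran 30 min at room temperature, with 10 ug/mL donor/acceptor beads.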
Sfp PPTase inh: inhibitors of Bacillus subtilis Sfp phosphopantetheinyl transferase | 310,000 compounds, 3.5% hits | Q9F4F7 | Potency, µM, inactives show largest response in the series, negative = inhibition, hits mostly inhibitors | Biochemical Sfp PPTase activity, qHTS | AID 1490;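 also: the enzyme is Sfp with the accession as filed and its product quenches rhodamine fluorescence; 0% = enzyme reaction without inhibitor and -100% = no enzyme wells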
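Fluorescence-quenching assay: 15 nM Sfp-PPTase preincubated 15 min at room temperature with compound, then 5 uM rhodamine-CoA and 12.5 uM BHQ-2-labelled YbbR peptide added. Fluorescence (ex 525/em 598 nm) read at start and after 30 min; difference gives rate.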
JMJD2A Tudor: inhibitors of human JMJD2A Tudor domain. O75164. AlphaScreen JMJD2A-Tudor / H3K4me3 peptide binding. Potency, µM (top dose mostly 114 µM), inactives show at the top dose activity change, negative = inhibition, usual class: inhibitors. 390,000 compounds, 4.4% hits. AID 504339; also: % is scaled to controls: 0 for no effect and ±100 for the full control effect; nearly all actives have a fitted effect of over 50% in size
* = called active by the depositor; ? = inconclusive; · = not tested or not shown; ! = a repeat was not active; [ ] = remark or other dose. Compounds with a hit are over-represented: about 12% of the library has one in this group of screens. Calls follow the shape of the dose curve; as a rule, active = well fitted curve in the direction sought with a large enough effect; inconclusive = small, poorly fitted or top-dose-only effect, or another doubt; inactive = no such curve, though single readings can be large; an effect the other way counts as inactive or inconclusive. Potency is read from the fitted curve at half-maximal effect.

SMILES	PLK1 PBD block	BAZ2B inh	G9a block	HP1b binding inh	Sfp PPTase inh	JMJD2A Tudor
CCC(CC)N=C1NS(=O)(=O)c2cc([N+](=O)[O-])ccc21	0%	-28%	7%	25%	9%	-8%
O=C(NC1CCCCC1)c1nn2c(C(F)(F)F)cc(-c3ccco3)nc2c1Br	-7%	-2%	?	10%	50µM*	-7%
CCCCN(C)c1ncnc2c1cnn2-c1cccc(Cl)c1	·	129%	85%[59 µM]	155%	·	35%
Cc1cccnc1NC(=O)Cn1nc(-c2ccccc2)oc1=S	24µM*	21%	50µM*	6%	-31%	79µM*
O=Cc1ccc2ccc3cccnc3c2n1	-5%	?	?	48%	-26%	63µM*
O=C(CN1CCN(c2ccccn2)CC1)NCCc1ccccc1	-13%	3%	11%[59 µM]	46%	-1%	-14%[11.4 µM]
O=C(O)c1ccc(COc2ccc3ccccc3c2/C=C2/NC(=O)N(Cc3ccc(F)cc3)C2=O)cc1	?	28µM*	?	?	71µM*	20µM*
COc1ccc(C2NC(=O)CS2)cc1 (stereo not given)	-8%	-2%	-12%[59 µM]	30%	-9%	-6%
CC(=O)NCCC(=O)N(C)CC1CCN(CCc2cccc(C(F)(F)F)c2)CC1	21µM*	-29%	66%	23%	18%	?
CCCCCCCCCn1ccc(=N)cc1	1%	5%	5%	22%	-24%	-10%
Cc1cccc([S+](=O)([O-])NC2CCN(C#N)CC2)c1	·	·	·	·	·	7%
N=c1c(C(=O)NC2CCCCC2)cc2c(=O)n3ccccc3nc2n1CCc1ccccc1	-3%	-15%	17%	35%	10%	-3%
COc1cc(C2C(C#N)=C(N)Oc3cc(O)ccc32)cc2c1OCO2 (stereo not given)	-19%	-11%	-2%[59 µM]	?	79µM*	2%[11.4 µM]
Cc1nn2c(-c3cccc(NC(=O)CN4CCOCC4)c3)nnc2c2ccccc12	-11%	·	·	12%	·	?
Cc1ccc(-n2c(CNc3ccc(C)c(Cl)c3)n[nH]c2=S)cc1	-24%	?	50µM*	11%	6%	?
Cc1ccc(OCCNc2cc(N3CCN(CCO)CC3)ccc2[N+](=O)[O-])cc1C	-20%	32µM*	?	?	-28%	?
CC(C)(C)OC(=O)NCc1nnc(C(C(=O)OCc2ccccc2)c2ccccc2)s1 (stereo not given)	·	·	·	·	·	-18%
CCN(C(=O)COC(=O)c1ccccc1Cc1ccccc1)c1c(N)n(Cc2ccccc2)c(=O)[nH]c1=O	-8%	·	·	17%	·	-10%
O=C1C(=O)N(Cc2ccc(Cl)c(Cl)c2)c2ccccc21	·	·	·	·	50µM*	·
O=C(O)C1Sc2[nH]c(=O)sc2C2c3cc(Br)ccc3OC(=O)C12 (stereo not given)	30µM*	?	·	?	?	-28%
CCCNC(=O)CCn1c(=S)oc2ccccc21	12µM*	1%	24%	-7%	10%	-19%[11.4 µM]
O=[N+]([O-])c1cccc(-c2nc(Oc3ccc(Cl)cc3)c3ccccc3n2)c1	·	?	11µM*	·	-30%	·
N#CCCn1c(=O)c(-c2ccccc2)nc2cnc(N3CCNCC3)nc21	·	·	-10%[12.7 µM]	·	9%	·
COC(=O)c1c(C)[nH]c(O)c1C=Nc1ccc(C(C)C)cc1	-8%	35µM*	?	?	3%	45µM*
Cc1ccc(S(=O)Cc2ccc(C(=O)NC3CCCCCC3)o2)cc1 (stereo not given)	·	·	-3%[59 µM]	90%	·	-19%
SMILES	PLK1 PBD block	BAZ2B inh	G9a block	HP1b binding inh	Sfp PPTase inh	JMJD2A Tudor
COc1ccc(CC(=O)Nc2cc(S(=O)(=O)N3CCOCC3)ccc2N2CCCC2)cc1OC	-19%	·	·	-1%	·	-9%
COc1ccccc1CC(=O)N1CCN(c2ccccn2)CC1	1%	6%	4%[59 µM]	16%	-6%	-7%
O=C(COC(=O)c1nc(Cl)ccc1Cl)NC1CCCCCC1	-2%	-21%	-15%	31%	·	-6%
COc1cccc(NC(=O)c2cnc(SCC(=O)N3CCOCC3)n(C)c2=O)c1	·	2%	1%[59 µM]	50%	·	-2%
Cc1c(C)n(C)c2ccc(C(=O)NCCCN(C)C3CCCCC3)cc12	-8%	25µM*	50µM*	1%	-14%	?
Cc1cccc2sc(NC(=O)CCn3cccc3)nc12	-5%	·	50µM*	?	13%	-32%
CC(=O)Nc1ccc(N2CC(C)(C)C2=O)cc1	-9%	-20%	·	37%	11%	-14%
CSc1cc(-c2ccc(Cl)cc2)c(C(=O)NC(C)C)s1	3µM*	7%	27%	-7%	6%	?
COc1ccccc1/C=C1/C(=O)N(c2ccc([N+](=O)[O-])cc2)N=C1C	1.9µM*	-36%	?	-2%	18%	?
NC(=O)NC(=O)COC(=O)c1sc2ccccc2c1Cl	13µM*	2%	-2%	11%	7%	-10%[11.4 µM]
CN1CN(C)C(c2ccncc2)=C1c1ccncc1	-1%	-9%	40µM*	22%	-11%	-7%
COc1ccc(C2C3C=CCC(c4cccc(/C=C/c5ccccc5)c4)C3C(=O)N2Cc2ccccc2)cc1Cl (stereo not given)	·	·	·	33%	-6%	-13%
Cc1n[nH]c(=O)c2c(NC(=O)CSc3nnc(C4CC4)n3C)oc(C)c12	-8%	-38%	40µM*	47%	·	-14%
CN/S(=N/S(=O)(=O)c1ccccc1)c1ccc(C)cc1 (stereo not given)	-6%	24%	17%[59 µM]	28%	1%	-4%
O=C(CSc1nnc(-c2cccnc2)n1Cc1ccco1)N1CCc2ccccc21	-2%	59%	-25%	25%	20µM*	2%
CCNC(=O)NC(=O)C(C)OC(=O)[C@H](C)NS(=O)(=O)c1c(C)c(C)cc(C)c1C (stereo not given in full)	6%	-18%	·	36%	27%	14%
COc1cc(C2CC(=O)N(c3ccc(C)c(Cl)c3)C3=C2C(=O)OC3)cc(OC)c1OC (stereo not given)	·	-35%	-24%[59 µM]	12%	·	-9%
